# A selection: hits, their analogues and other compounds. The true share with any hit is near 4.2%.
# Mtb betalactam = beta-lactam sensitization of Mtb H37Rv; AID 434955; M. tuberculosis H37Rv growth with meropenem, percent inhibition; 330,000 tested, 0.27% active; inhibition, % at 25 µM; call rule not given here;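 note: growth measured after seven days incubation then overnight dye step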
# GDH-TPI counter-1 = GDH-TPI coupled enzyme inhibition counter-screen; inhibition, % at 4.8 µM; 360,000 tested, 1.2% active; GDH-TPI coupled enzyme counterscreen, NADH absorbance; in the data active = inhibition above about 30%
# Mtb FBA inh = inhibits M. tuberculosis FBA enzyme; P9WQA3; AID 588726; purified M. tuberculosis FBA, fluorescence read-out; 360,000 tested, 2.3% active; inhibition, % at 1 µM
# Target sequence (P9WQA3 whole entry, looked up): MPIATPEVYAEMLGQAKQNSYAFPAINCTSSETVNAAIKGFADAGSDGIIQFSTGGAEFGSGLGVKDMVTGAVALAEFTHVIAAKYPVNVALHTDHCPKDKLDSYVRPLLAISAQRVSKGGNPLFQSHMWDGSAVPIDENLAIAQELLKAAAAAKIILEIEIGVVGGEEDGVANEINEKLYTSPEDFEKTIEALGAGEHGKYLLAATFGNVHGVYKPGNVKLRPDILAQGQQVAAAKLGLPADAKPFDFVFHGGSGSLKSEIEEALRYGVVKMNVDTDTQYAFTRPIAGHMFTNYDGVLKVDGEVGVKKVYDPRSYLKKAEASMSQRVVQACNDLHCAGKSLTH
# RecA intein inh = Mtb RecA intein splicing inhibition; 290,000 tested, 0.75% active; inhibition, % (no concentration beside the values); cell-free RecA intein splicing, fluorescence; AID 2221; in the data active = inhibition above about 30%; inconclusive = no clear call, values can overlap the other calls
# CCHF vOTU inh = blocks the CCHF virus ovarian tumor domain protease; inhibition, % at 11.5 µM; CCHFV vOTU protease, Pep-AMC fluorescence; 370,000 tested, 0.55% active; in the data active = inhibition above about 30%
# Mtb FBA inh conf = confirmation of M. tuberculosis fructose-bisphosphate aldolase inhibitors; purified M. tuberculosis FBA, fluorescence read-out; shares compounds with Mtb FBA inh; inhibition, % at 1 µM; 5,600 tested, 78% active; AID 651616
# GDH-TPI counter-2 = inhibits GDH-TPI coupling enzymes, flagging Mtb FBA hits | shares compounds with Mtb FBA inh | GDH-TPI coupled enzyme counterscreen, fluorescence | inhibition, % at 1 µM | 5,600 tested, 81% active; in the data active = inhibition above about 10%
# Hits are given with their value; . = inactive; ? = inconclusive; / = no result shown; + = active, no number. Cut-off read from the data, not from the text of the source, unless noted: active = inhibition above about 27%; inactive = the rest.
SMILES,Mtb betalactam,GDH-TPI counter-1,Mtb FBA inh,RecA intein inh,CCHF vOTU inh,Mtb FBA inh conf,GDH-TPI counter-2
COc1cccc(NC(=O)CSc2nc3c(sc4ccccc43)c(=O)n2CCN(C)C)c1,.,.,47.0,.,.,.,.
CCOC(=O)c1nn(-c2ccc3c(c2)OCCO3)cc1O,.,.,31,.,.,93,65
C[C@@H]1CNC(=O)c2c(C(=O)N(C)Cc3ccccc3)ncn21,/,/,/,/,.,/,/
COC(=O)C1=CN(Cc2ccc(OC)c(OC)c2)C=C(C(=O)OC)C1c1ccc(O)cc1,.,.,64,.,.,+,+
OCc1ccccc1-c1nc(NCc2ccccc2)nc2ccsc12,/,.,63,/,.,.,.
CCOC(=O)c1cn(Cc2ccccc2)c(C(=O)OC(C)(C)C)c1O,.,.,.,.,.,/,/
O=C(CSc1ccccn1)Nc1cccc(S(=O)(=O)N2CCCC2)c1,.,.,.,/,.,/,/
CC(Oc1ccc2c(c1)c1ccnc3c4ccccc4c(=O)n2c13)C(=O)NCCN1CCOCC1 (stereo unspecified),.,.,44.4,.,.,136.1,116.7
CCCc1c(O)c2ccccc2[nH]c1=O,.,.,30,.,.,50,42
c1cc(-c2cc3nc(NCC4CC4)ccn3n2)ccc1OCCN1CCOCC1,/,.,37,/,.,69,72
S=C(NCc1ccccn1)Nc1cccc(Cl)c1,.,.,.,.,.,/,/
COc1cccc2[nH]c3c(Cl)ncnc3c12,.,.,41,.,.,163,144
CCC1(c2ccc(F)cc2)NC(=O)N(CC(=O)Nc2ccc(-c3nc4ccc(C)cc4s3)cc2)C1=O (stereo unspecified),.,.,41,.,.,+,150
COC(=O)c1cc(S(=O)(=O)N2CCN(c3ccccc3Cl)CC2)cn1C,/,/,/,/,.,/,/
CCN(CC)CCNC(=O)c1cc2c(=O)n(C)c3ccccc3c2n1C,.,.,27.6,.,.,+,+
C=CCc1c(C)nc2cc(-c3ccc(C)cc3)[nH]n2c1=O,.,.,26.9,.,.,+,+
CCOc1ccc(NC(=S)Nc2cccc3ccccc23)cc1,.,.,58,.,.,82,73
C[C@]12c3[nH]c4cc(-c5ccco5)ccc4c3CCN1C(=O)[C@@H](CC(=O)NCCN1CCOCC1)C[C@@H]2C(=O)N1CCCCC1,/,.,34.8,/,.,.,.
COc1cc2oc(=O)ccc2cc1[C@@H](O)[C@@H]1OC(C)(C)OC1(C)C,.,.,29,/,.,79,40
C/C(=N\NC(=O)c1ccc(N2CCCC2=O)cc1)c1ccccc1,.,.,.,/,.,/,/
CC1(C)Cc2c(c(-c3ccccc3Cl)[nH]c(=O)c2C#N)CO1,.,.,.,.,.,/,/
CCCCOCCCNC(=O)C[C@H]1C[C@@]2(C(=O)OC)C(=C[C@H](C3CCCC3)O[C@@H]2C)N(CCc2ccc(OC)c(OC)c2)C1=O,/,/,/,/,.,/,/
COc1ccc(C=C2CCC3C(=O)CCCC3(C)C2=O)cc1 (stereo unspecified),/,.,.,/,.,/,/
COC(=O)Cc1ccc(OCc2ccc(Cl)nc2)cc1,.,.,53.3,.,.,147.9,102.3
Cc1c(C)c2c(OCC(=O)NCC(O)c3ccccc3)cc3c(c2oc1=O)CCC(C)(C)O3 (stereo unspecified),.,.,.,.,.,/,/
SMILES,Mtb betalactam,GDH-TPI counter-1,Mtb FBA inh,RecA intein inh,CCHF vOTU inh,Mtb FBA inh conf,GDH-TPI counter-2
Cc1ccc(O)c(Nc2c3ccccc3nc3ccccc23)c1,.,.,99.2,.,.,+,+
CC1(C)CC(=O)c2cc(OCC(=O)NCc3cccnc3)ccc2O1,.,.,62,.,.,.,.
CCc1c(C)nc2ncnn2c1N1CCCC(C(=O)Nc2cc(F)ccc2C)C1 (stereo unspecified),.,.,28.4,.,.,.,.
O=C(O)C1CCN(C(=O)COc2ccc3c4c(c(=O)oc3c2)CCC4)CC1,.,.,41,.,.,124,79
c1cnc2nc(-c3ccc4c(c3)OCO4)cn2c1,.,.,.,.,.,/,/
Cc1ccccc1-c1nc(NCC2CC2)nc2ccsc12,/,.,.,/,.,/,/
Cc1cc(C)c(OCCCNCc2ccccc2)c(Br)c1,.,.,.,.,.,/,/
CS(=O)(=O)Nc1ccccc1C(=O)O,.,.,28,.,.,117,104
CCn1c(SC(=O)NC2CCCCC2)nnc1-c1cccs1,.,.,45.5,.,.,.,.
CC(=O)COc1ccc2c3c(c(=O)oc2c1)CCCC3,.,.,70,.,.,33,35
c1ccc(-c2ccc(-c3n(-c4ccccn4)c4ccccc4[n+]3-c3ccccn3)cc2)cc1,/,.,46,.,.,189,172
CC1=CC2=NC(=O)CC(C)(C(=O)N(CC(=O)NC3CCCC3)Cc3ccc(Cl)cc3)N2C=C1 (stereo unspecified),.,.,57.9,.,.,115.1,122.2
COc1cccc(S(=O)(=O)N(C)C[C@@H]2Oc3ncc(Br)cc3C(=O)N([C@H](C)CO)C[C@@H]2C)c1,/,/,/,/,.,/,/
O=C(CSc1nnc(SCc2cccc3ccccc23)s1)Nc1ccc(S(=O)(=O)Nc2nccs2)cc1,/,/,/,/,.,/,/
CN(CCc1ccccn1)C(=O)c1ccc2c(c1)ncn2C1CCCCC1,/,/,/,/,.,/,/
CCCC(=O)N1CCC(C(=O)NC2CCCc3ccccc32)CC1 (stereo unspecified),/,/,/,/,.,/,/
CC[C@@]1(O)C(=O)OCc2c1cc1n(c2=O)Cc2cc3c(NC(=O)CN)cccc3nc2-1,.,.,66.0,.,.,47.5,36.3
Cc1cc2oc(=O)cc(CN3CCCCC3)c2cc1Cl,/,/,.,/,.,/,/
Cc1c(C)c2ccc(OCC(=O)NCCN3CCOCC3)c(C)c2oc1=O,.,.,47,.,.,+,+
CCCCCCCCN1C(=O)[C@@H](CC(=O)NCCCCc2ccccc2)C[C@@]2(C(=O)OC)C1=C[C@H](COCc1ccccc1)O[C@@H]2C,/,/,/,/,.,/,/
CCOC(=O)CNC(=O)CSc1nnc(-c2ccccc2)n1Cc1ccco1,.,.,98,/,.,50,39
O=C(Cn1cnc2c(nnn2-c2ccc(F)cc2)c1=O)NCC1CCCO1 (stereo unspecified),.,.,.,.,.,/,/
